Here are results for ten molecules from PubChem BioAssay (NCI).

Assay in all cases: NCI-60 one-dose screen, 48 h (100 = growth as untreated, 0 = no growth, -100 = all killed)
Details in all cases: 10 µM unless noted

In assay [1] the test system is SR leukemia.
In assay [2] the test system is RPMI-8226 leukemia.
In assay [3] the test system is OVCAR-8 ovarian.
Assay [4] deals with OVCAR-5 ovarian.
For assay [5], the system named is SK-OV-3 ovarian.
In assay [6] the test system is OVCAR-3 ovarian.
In assay [7] the test system is HS 578T breast.
The test system of assay [8] is NCI/ADR-RES ovarian.
Assay [9] concerns T-47D breast.
The subject of assay [10] is MDA-MB-435 melanoma.
The test system of assay [11] is SW-620 colon.
The subject of assay [12] is MCF7 breast.
The test system of assay [13] is HCT-116 colon.
Assay [14] has as its system KM12 colon.
Assay [15] deals with OVCAR-4 ovarian.
The subject of assay [16] is IGROV1 ovarian.
In assay [17] the test system is BT-549 breast.
In assay [18] the test system is HCC-2998 colon.

About 83,000 compounds went through this panel and 20% of them were active in at least one assay; those are over-represented in the sample as a whole.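 For each line, cells grew in 96-well plates with the test compound present at a single concentration for 48 hours.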 Unmarked numbers belong to inactive results. The source made the active and inactive calls. Rule for the calls: active = growth percent below 10; inactive = the rest.

With `O=C(O)c1cccc2c1Cc1cc([N+](=O)[O-])ccc1-2`, the growth in assay [1] is 89%; in assay [2] it was 100%; in assay [3] it was 108%; in [4], 106%; in [5] it was 107%; in [6], 115%. Moreover, the growth in assay [7] was 95%; in assay [8] it was 100%; in assay [9], 106%; in assay [10], 108%; in assay [11], 103%; in [12], 102%. Also, the growth in [13] is 97.5%; in assay [14], 109%.

On to `COC(=O)c1cc(=O)nc(N/N=C/c2ccc(C)cc2)s1`, for which the growth is 94.8% in assay [1]; 89.9% in assay [2]; 105% in assay [3]; 96.9% in assay [15]; 110% in assay [5]; 105% in assay [16]. Besides, the growth in [6] was 120%; in assay [7], 110%; in assay [8], 106%; in assay [9], 105%; in assay [17] it was 99.6%; in [10], 115%. Moreover, the growth was 106% in [11]; 89.9% in [12]; 105% in assay [13]; 106% in assay [18]; 110% in assay [14].

`O=C1C=Cc2ncccc2C1=O`: the growth in [1] was 12.2%; in assay [2], 27.6%; in [3] it was 87.8%; in assay [15] it was 111%; in assay [5], 83.5%; in [16], 105%. The growth in [6] is 64.4%; in [8], 84%; in [9], 66.6%; in assay [17], 95.5%; in [10], 58.2%; in [12], 12.5%. Besides, the growth is 27.1% in assay [13], 110% in [18] and 104% in assay [14].

Take `CCCCN1CCCCn2c1nc1c2c(=O)n(C)c(=O)n1C`: the growth in assay [1] is 87.6%; in [2] it was 103%; in assay [3], 95.5%; in assay [15] it was 107%; in assay [5], 110%; in assay [6] it was 102%. Moreover, the growth in assay [7] was 100%; in [8], 99.9%; in assay [9], 107%; in assay [17], 108%; in [10], 107%; in assay [11] it was 102%. For the same molecule, the growth in assay [12] is 103%; in [13], 104%; in assay [18], 95.9%; in assay [14] it was 101%.

As for `COc1ccc2[nH]c(-c3ccc(Cl)cc3)cc(=O)c2c1`, the growth is 100% in assay [1]; 96.3% in [2]; 103% in [3]; 98.5% in [15]; 99.6% in assay [5]; 102% in [16]. Moreover, the growth in assay [6] is 106%; in [7], 99.7%; in assay [8], 102%; in assay [9], 116%; in [17], 92.9%; in assay [10], 94.7%. Moreover, the growth in assay [11] was 98.2%; in assay [12], 91.4%; in assay [13] it was 102%; in assay [18], 100%; in assay [14], 98.8%.

In the case of `Oc1ccccc1/C=N\NC(=S)Nc1ccc(F)cc1`, the growth in assay [1] was 11.5%; in [2] it was 41.1%; in [3], 21.9%; in [4] it was 55%; in assay [5], 33.8%; in assay [6], 34.4%. Also, the growth in assay [7] is 32.5%; in [8], -2.4% (active); in assay [9], 42%; in assay [10], 21.8%; in assay [11], 41.5%; in assay [12], 16.9%. The results for the growth in assay [13], in assay [18] and in assay [14] were 25.8%, 39.7% and 23.2%, respectively.

With `O=S(=O)(NCCNc1cc(-c2cn(-c3ccccc3)nc2-c2cccc(O)c2)ccn1)c1ccccc1`, the growth is 11.7% in assay [1]; 32.7% in assay [2]; 49.8% in [3]; 56.3% in assay [15]; 69.5% in assay [5]; 57.1% in assay [16]. For the same molecule, the growth in assay [6] was 63.3%; in assay [7] it was 45.2%; in assay [8], 43.9%; in [9], 26.4%; in assay [17], 67.8%; in assay [10], 14.7%. Also, the growth is 44.4% in [11]; 37.2% in assay [12]; 49.5% in assay [13]; 25.4% in assay [18]; 36.7% in assay [14].

As to `COC(=O)[C@]12CC[C@@H](C)[C@H](C)[C@@H]1C1=CC(=O)[C@@H]3[C@@]4(C)C[C@@H](OC(C)=O)[C@H](OC(C)=O)[C@@](C)(COC(C)=O)[C@@H]4C(=O)C[C@@]3(C)[C@]1(C)CC2`, the growth in assay [1] is 29.1%; in [2] it was 3.4% (active); in [3], 10.4%; in [15], 60.4%; in [5] it was 76.4%; in assay [16], 61.4%. In addition, the growth in assay [6] was 40.2%; in [7], 75.9%; in [8], 13.2%; in assay [9], 45.1%; in assay [17], 17.8%; in [10], 57.8%. Moreover, the growth was 50.2% in assay [11]; 42.5% in [12]; 22.6% in [13]; 68.7% in assay [18]; 44.7% in assay [14].

Take `C=C(C)[C@@H]1CC[C@]2(/C=N/Nc3ccncc3)CC[C@]3(C)[C@H](CC[C@@H]4[C@@]5(C)CCCNC(C)(C)[C@@H]5CC[C@]43C)[C@@H]12`: the growth was 17.9% in assay [1]; 28.7% in [2]; 95.2% in [3]; 89.9% in assay [15]; 113% in assay [5]; 96.4% in assay [16]. Further, the growth in assay [6] was 84.5%; in assay [7] it was 83.2%; in assay [8], 94.5%; in assay [9], 64.5%; in [17], 77.2%; in [10], 86.7%. In addition, the growth in assay [11] was 41.4%; in assay [12], 63.2%; in assay [13], 43.8%; in [18], 71.3%; in assay [14], 82.1%.

In the case of `COC(=O)CNc1nc(N(C)O)nc(N(C)O)n1`, the growth in assay [1] was 34.3%; in [2] it was 36.4%; in assay [3], 34.3%; in assay [15] it was 29.3%; in assay [5], 50.8%; in [16], 48%. Further, the growth was -6.47% (active) in [6]; 77.8% in assay [7]; 21.3% in assay [8]; 64.8% in [9]; 66.9% in [17]; 65.7% in [10]. Further, the growth was 42.8% in assay [11]; 30.7% in assay [12]; 13.8% in assay [13]; 23.4% in assay [18]; 45.2% in [14].
